Source: PubChem BioAssay (The Scripps Research Institute Molecular Screening Center)
Only some compounds are listed: those with a hit (about 2.3% of all), similar ones and a draw of the others.
CHRM1 antagonist: antagonists of human M1 muscarinic receptor; P11229; CHO-K1 hM1, Fluo-8 calcium fluorescence, ACh EC80 antagonist; inhibition, % at 3 µM; 360,000 compounds, 1.3% hits; AID 588852;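 active = percent inhibition above its own plate's cutoff, namely the mean of that plate's compound wells plus 3 SD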;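 also: peak over basal fluorescence ratio during 140 s after agonist addition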
Target sequence (P11229 whole entry, looked up): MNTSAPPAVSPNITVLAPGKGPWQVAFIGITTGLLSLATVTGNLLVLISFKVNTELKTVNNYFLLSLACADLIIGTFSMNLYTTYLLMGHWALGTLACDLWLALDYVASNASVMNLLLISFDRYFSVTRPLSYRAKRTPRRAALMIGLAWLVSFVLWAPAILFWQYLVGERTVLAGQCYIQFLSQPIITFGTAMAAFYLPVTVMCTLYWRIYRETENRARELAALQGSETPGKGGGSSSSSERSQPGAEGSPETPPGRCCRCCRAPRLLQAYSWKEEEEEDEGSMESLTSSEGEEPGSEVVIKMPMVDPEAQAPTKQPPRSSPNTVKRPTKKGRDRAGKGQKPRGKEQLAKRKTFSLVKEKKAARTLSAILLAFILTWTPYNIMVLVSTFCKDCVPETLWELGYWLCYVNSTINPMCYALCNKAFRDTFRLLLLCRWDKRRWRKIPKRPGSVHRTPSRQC
M1 PAM parental: nonselective activator or artifact in parental CHO-K1 calcium assay; activation, % at 3 µM; ATP EC20, Fluo-8 calcium fluorescence; 0% at ATP EC20, 100% at ATP max; 360,000 compounds, 0.02% hits;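 active = activation above the run cutoff, the mean activation of all test compounds plus 3 SD, cut at about 40% in these data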;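 also: peak over basal fluorescence ratio in a 140 s read after ATP addition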
CHRM1 PAM: potentiates human M1 receptor response to acetylcholine | CHO-K1 hM1, Fluo-8 calcium fluorescence, ACh EC20; 0% = ACh EC20, 100% = maximal ACh | 360,000 compounds, 0.088% hits | P11229 | activation, % at 3 µM; in the data active = activation above about 19%, passing the limit was not always enough
M1 ag: agonists of human M1 muscarinic receptor; P11229; CHO-K1 hM1, Fluo-8 calcium fluorescence, agonist mode; 0% DMSO, 100% acetylcholine EC100; activation, % at 3 µM; 360,000 compounds, 0.33% hits; AID 588814;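 active = activation above the run's mean compound activation plus 3 SD, cut at about 16% in these data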;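 also: peak over basal fluorescence ratio within a 140 s kinetic read after compound addition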
CHO-K1 Ca antag: M1 antagonist counterscreen hit in parental CHO-K1 cells. ATP-induced calcium, Fluo-8 fluorescence. inhibition, % at 3 µM. 360,000 compounds, 0.6% hits;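 active = inhibition above a per-plate cutoff, the plate's mean sample inhibition plus 3 SD, cut at about 24% in these data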
CHO-K1 Ca ag: nonselective activator or artifact in parental CHO-K1 cells. Fluo-8 calcium fluorescence; scaled to maximal ATP response, vehicle zero. activation, % at 3 µM. 360,000 compounds, 0.48% hits. AID 602248; in the data active = activation above about 15%;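 also: untransfected CHO-K1 host cells lacking M1 receptor as counterscreen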
A number is an active result; n = inactive; x = no result shown.

SMILES	CHRM1 antagonist	M1 PAM parental	CHRM1 PAM	M1 ag	CHO-K1 Ca antag	CHO-K1 Ca ag
Cc1oc(C(C)(C)C)cc1C(=O)NCc1ccc2c(c1)OCO2	n	n	n	n	n	n
CCOc1nc(Nc2ccc(OC)cc2OC)nc(OCC)n1	n	n	n	n	n	n
CCCNC(=O)NC(=O)CSc1ccc2c(c1)OCCO2	n	n	n	n	n	n
COc1ccc(C2(C)NC(=O)N(CC(=O)c3cc(C)n(C4CC4)c3C)C2=O)cc1 (stereo not drawn)	n	n	n	39.7	n	30.0
CN(C)C(=O)/C(=C/c1ccc(-c2cccc([N+](=O)[O-])c2)o1)NC(=O)c1ccccc1	n	n	n	n	n	22
CCc1ccccc1NC(=O)COc1ccc2c(c1)OCO2	n	n	n	n	n	n
CC(OC(=O)c1ccc(-c2ccc([N+](=O)[O-])cc2)o1)C(=O)NC(N)=O (stereo not drawn)	n	n	n	n	n	n
Cc1ccc([C@@]2(OC(=O)c3ccccc3)C(=O)N(C(=O)OC(C)(C)C)c3ccccc32)cc1	x	n	x	x	n	n
Cc1ccc(C2=CC(=O)CC(C)(C)C2)cc1	n	n	n	n	n	n
Cc1ccc([C@@H]2C[C@H]3CN(Cc4cccc(Cl)c4)C(=O)[C@]34CCCN24)o1	n	n	n	n	n	n
Cc1ccc(Cn2c(CN(C)Cc3ccccc3)nc3c2c(=O)n(C)c(=O)n3C)cc1	n	n	n	16	n	n
COC(=O)c1ccc(OCC(=O)c2ccccc2)cc1	n	n	n	n	n	n
CNC(=S)NN=C(C)CCCC(C)=NNC(=S)NC	n	n	n	n	n	n
Cc1ccc2sc(N3CCN(CCNC(=O)c4ccco4)CC3)nc2c1C	n	n	n	n	n	20
O=C(NCC1(N2CCCCC2)CCCCC1)c1ccc(NS(=O)(=O)c2ccccc2)cc1	n	n	n	n	28	n
Cc1cccc(C)c1NC(=O)CN1CCN(C(=O)CN2C(=O)NC3(CCCCC3C)C2=O)CC1 (stereo not drawn)	n	n	28	n	n	n
CCCCn1c(N)c(N(CC(C)C)C(=O)CSCc2ccc(Cl)c(Cl)c2)c(=O)[nH]c1=O	n	n	n	n	n	n
Cc1ccc(N(Cc2ccco2)C(=O)c2ccc(N3CCCCC3)c([N+](=O)[O-])c2)cc1	n	n	n	n	25.1	n
COC(=O)C(CO)Nc1ncnc2onc(-c3ccc(F)cc3)c12 (stereo not drawn)	n	n	n	n	n	n
CCOc1ccc(NC(=S)N2CCN(C/C=C/c3ccccc3)CC2)cc1	n	n	n	n	n	n
CC[C@H](C)[C@H]1O[C@]2(CC[C@@H]1C)C[C@@H]1C[C@@H](CC=C(C)[C@@H](O[C@H]3C[C@H](OC)[C@@H](O[C@H]4C[C@H](OC)[C@@H](O)[C@H](C)O4)[C@H](C)O3)[C@@H](C)C=CC=C3CO[C@@H]4[C@H](O)C(C)=C[C@@H](C(=O)O1)[C@]34O)O2	n	n	n	n	n	n
CC1C(=O)N(Cc2cn(CCC3OCCCO3)nn2)CCS(=O)(=O)N1Cc1ccc(-c2ccc(F)cc2)cc1 (stereo not drawn)	n	n	n	n	n	n
O=c1oc(Cc2ccccc2)nc2ccccc12	n	n	n	n	n	n
COc1ccc(NC(=O)C2CCN(S(C)(=O)=O)CC2)c(OC)c1	n	n	n	n	n	n
CCOC(=O)C1CCCN(c2ncnc3c2oc2ccccc23)C1 (stereo not drawn)	n	n	n	n	24	n
SMILES	CHRM1 antagonist	M1 PAM parental	CHRM1 PAM	M1 ag	CHO-K1 Ca antag	CHO-K1 Ca ag
CCOc1ccccc1CN1CCN(CC2=Cc3cc(OC)ccc3OC2)CC1CCO (stereo not drawn)	34	n	n	n	n	n
Cc1c(C(=O)NCc2ccc(C(C)C)cc2)sc(=O)n1Cc1ccc(S(=O)(=O)N(C)C)cc1	34	n	n	n	n	n
Cc1cccc2sc(NNC(=O)c3ccc(S(=O)(=O)N4CCCC(C)C4)cc3)nc12 (stereo not drawn)	67.0	n	n	n	n	n
COC(C[C@H](O)[C@@H](C)[C@@H](O)COCc1ccccc1)OC	n	n	n	n	n	n
O=C(Cc1ccc(Cl)cc1)Nc1ccncc1	n	n	n	n	n	n
c1ccc2c(c1)ncn2-c1cncnc1	n	n	n	n	n	n
O=C(NCc1cc(C(F)(F)F)ccc1Cl)c1cccc2c1C(=O)c1ccc(N3CCCCC3)cc1S2(=O)=O	n	n	n	n	n	n
CN(C)c1ccc(NC(=O)c2sc(SCC(=O)Nc3nccs3)nc2N)cc1	24	n	n	n	n	n
O=C(Nc1ccc([N+](=O)[O-])cc1)Nc1ccc(OC(F)F)c(Cl)c1	40	n	n	n	25	32
CC(C)(C)N(CC#CCC(O)(c1ccccc1)c1ccccc1)CCO	n	n	n	n	n	n
COc1ccc(N2C(=O)CC(N3CCN(S(=O)(=O)c4cc(C)ccc4C)CC3)C2=O)cc1 (stereo not drawn)	n	n	n	n	n	16.1
COc1ccc(Br)c(Cn2c(C)c(C(=O)NCc3cccc([N+](=O)[O-])c3)sc2=O)c1	89	n	n	n	n	n
CCOC(=O)NC(=O)/C(C#N)=N/Nc1ccc(F)cc1	n	n	n	n	27.3	n
Nc1[nH]n(-c2ccccc2)c(=O)c1N=Nc1ccccc1[N+](=O)[O-]	n	n	n	n	n	n
CC(C)NC(=O)CN1CCN(Cc2nc(-c3cccs3)no2)CC1	n	n	n	n	n	n
CCN(CC)CCNC(=O)c1ccc(NC(=O)c2cc(S(=O)(=O)N3CCCCC3)ccc2C)cc1	93.5	n	n	n	n	n
Cc1ccc(-c2csc(N3CCC(NS(=O)(=O)c4ccc5c(c4)OCCO5)CC3)n2)cc1	19	n	n	n	n	n
CCOC(=O)c1ccc(-c2csc(NC(=O)CN3CCC(C)CC3)n2)cc1	n	n	n	n	n	n
Clc1ccccc1-c1nnc(-c2ccc3c(c2)OCO3)o1	n	n	n	n	n	n
O=C(CC(=O)N/N=C/c1ccccc1)NCc1ccccc1	n	n	n	n	n	17
Cc1ccc(OCC(=O)NNC(=S)NC(=O)C2CC2)c(C)c1	n	n	n	n	n	n
CC(=O)c1cn(CCOc2cc(C)ccc2C)c2ccccc12	26.0	n	n	n	n	n
CCOc1ccc(NS(=O)(=O)c2ccc(C(=O)N(C)CC(=O)Nc3ccc(OC)cc3)cc2)cc1	n	n	n	n	n	n
COc1ccccc1C(=O)NC(=O)CSc1ccc(C)c(C)c1	n	n	n	n	n	n
Cc1sc2nc(CN3CCOCC3)nc(N3CCC(C(N)=O)CC3)c2c1C	n	n	n	n	25.1	n
CCCN1CCN(C(=O)CCS(=O)(=O)c2cc3c(cc2Cl)NC(=O)CO3)CC1	n	n	n	n	26	n
O=C(OCC(=O)N1CCCC1)c1cccs1	n	n	n	n	n	n
O=C(CCC(=O)N1CCOc2ccc(Cl)cc21)N1CCN(c2ccccn2)CC1	n	n	n	n	n	n
CCN1CCN(CCCN(Cc2ccco2)C(=S)Nc2cccc(Cl)c2C)CC1	n	n	n	n	n	n
